Hit rate of the full screen: of about 94,000 compounds, about 2,100 (2.2%) were called active. The sample holds actives, similar compounds and a random draw of the others, so the mix is not that of the screen. No stated cut-off is given here; in the data, active means activity change below about -80%; inconclusive means no clear call, values can overlap the other calls; inactive means above that.
Assay: P. falciparum Dd2 growth inhibitors, primary screen, SYBR Green fluorescence, single dose replicates (AID 1159554)
Settings: 72 h, at 10 µM, stronger effect = lower value

Activity change, inactive:
COc1ccc2c3c([nH]c2c1)[C@H](CO)N(Cc1nccs1)CC31CCN(Cc2cccnc2)CC1 -58.7%
COc1ccccc1NC(=O)N[C@H]1CC[C@H](CCNC(=O)Cc2ccccn2)O[C@@H]1CO -4.42%
C[C@@H]1CN([C@H](C)CO)S(=O)(=O)c2ccc(C#CC3CC3)cc2O[C@H]1CN(C)Cc1ccccc1F -16.8%
COCCNC(=O)[C@H]1[C@H](CO)[C@H]2Cn3c(ccc(-c4ccccc4F)c3=O)[C@H]2N1C(=O)C1CCC1 -8.98%
C/C=C/c1ccccc1[C@H]1[C@@H](C#N)N(C(C)=O)[C@@H]1CO 7.51%
C/C=C/c1ccc2c(c1)[C@H]1[C@H](CCN1S(=O)(=O)c1cn(C)cn1)[C@H](CO)N2 -1.2%
CNC(=O)C[C@@H]1CC[C@@H]2[C@H](COC[C@@H](O)CN2S(=O)(=O)c2ccccc2Cl)O1 24.5%
CC(C)C#Cc1ccc([C@H]2[C@@H](CO)N3C(=O)CN(C(=O)Cc4ccccc4)C[C@H]23)cc1 -68.7%
C[C@@H]1CN([C@@H](C)CO)S(=O)(=O)c2ccc(/C=C/c3ccccc3)cc2O[C@H]1CN(C)Cc1ccccc1 -58.4%
CCC(=O)N1CCC2(CC1)CN(Cc1cccc(Cl)c1)[C@@H](CO)c1c2c2ccc(OC)cc2n1C -75.9%
CCCNC(=O)C[C@@H]1CC[C@H]2[C@@H](COC[C@@H](O)CN2Cc2ccccc2F)O1 7.46%
COc1ccc(S(=O)(=O)Nc2ccc3c(c2)CC(=O)N([C@@H](C)CO)C[C@H](C)[C@@H](CN(C)Cc2ccc(C(=O)O)cc2)O3)cc1 22.3%
O=C(C[C@H]1C[C@@H]2c3cc(NC(=O)C4CCC4)ccc3O[C@@H]2[C@H](CO)O1)NC1CCCCC1 12%
C[C@@H]1CCCCO[C@@H](CN(C)S(=O)(=O)c2cn(C)cn2)[C@H](C)CN([C@H](C)CO)C(=O)c2cc(NS(=O)(=O)c3ccc(Cl)cc3)ccc2O1 -31.8%
COCC#Cc1ccc([C@@H]2[C@@H](CO)N3C(=O)CN(C(=O)C4CCCC4)C[C@@H]23)cc1 -28.5%
C[C@@H]1CN([C@H](C)CO)C(=O)c2c(c3ccccc3n2C)-c2ccccc2CO[C@@H]1CN(C)Cc1ccc(F)cc1 -64.4%
COc1cccc(S(=O)(=O)N[C@H]2C=C[C@@H](CC(=O)NCc3ccccc3)O[C@@H]2CO)c1 18.4%
O=C(C[C@@H]1CC[C@@H]2[C@H](COC[C@@H](O)CN2Cc2cc(F)cc(F)c2)O1)NCc1cccc(F)c1 -16.3%
C[C@@H]1CN([C@@H](C)CO)S(=O)(=O)c2ccc(C#CC(C)(C)O)cc2O[C@H]1CN(C)C(=O)CN(C)C 31.6%
COc1ccc2c3c([nH]c2c1)[C@@H](CO)N(C(C)=O)CC31CN(C(=O)Nc2ccc(F)cc2)C1 -0.229%
O=C(Nc1ccc(F)cc1)N[C@H]1C=C[C@@H](CC(=O)N2CCOCC2)O[C@H]1CO -16.7%
CC(C)NC(=O)N(C)C[C@@H]1OCCCC[C@@H](C)Oc2ccc(NC(=O)CCCN(C)C)cc2C(=O)N([C@@H](C)CO)C[C@@H]1C -5.33%
O=C(C1CCCCC1)N1CC2(C1)[C@H](c1ccccc1)[C@@H](CO)N2Cc1cncnc1 32.5%
COc1ccc2c3c(n(C)c2c1)[C@H](CO)NCC31CN(S(=O)(=O)c2cccc(C)c2)C1 21.6%
CCCc1cn(CC[C@H]2CC[C@@H](NC(=O)C3CCOCC3)[C@@H](CO)O2)nn1 -3.07%
C[C@@H]1CN([C@H](C)CO)S(=O)(=O)c2ccc(/C=C/c3ccccc3)cc2O[C@@H]1CN(C)Cc1ccccc1 -19.9%
O=C(C[C@H]1CC[C@@H](NC(=O)CC2CC2)[C@@H](CO)O1)NCc1ccccc1 10.8%
C/C=C/c1ccc([C@@H]2[C@H](CO)N(CC3CCCC3)C23CN(C(=O)CC)C3)cc1 -53.8%
COc1cccc(-c2ccc3n(c2=O)C[C@H]2[C@H](CO)[C@@H](C(=O)NC4CCCC4)[C@@H]3N2C)c1 2.57%
COc1ccc2c3c(n(C)c2c1)[C@H](CO)N(C(=O)C1CCCC1)CC31CCN(C(=O)c2ccncc2)CC1 -53.1%
CC(C)CC#Cc1ccc2c(c1)O[C@@H](CN(C)C(=O)c1ccccc1F)[C@H](C)CN([C@H](C)CO)S2(=O)=O -71.3%
CCC(=O)Nc1ccc2c(c1)C(=O)N(C)C[C@H](OC)[C@H](C)CN(Cc1ccccc1F)[C@H](C)CO2 -27.5%
O=C1CN(S(=O)(=O)Cc2ccccc2)C[C@@H]2[C@@H](c3ccc(C#Cc4ccccc4)cc3)[C@@H](CO)N12 -68.4%
CC(=O)N1[C@H](CN(C)S(=O)(=O)c2ccccc2)[C@H](c2ccccc2)[C@@H]1CO 4.68%
C[C@H]1CN([C@@H](C)CO)C(=O)Cc2cc(NC(=O)Nc3cccc4ccccc34)ccc2O[C@H]1CN(C)CC1CC1 -71.1%
CCS(=O)(=O)Nc1ccc2c(c1)C(=O)N(C)[C@@H]1CC[C@H](CC(=O)N3CCCCC3)O[C@@H]1CO2 6.13%
CN1CCN(C(=O)C[C@H]2CC[C@H]3[C@@H](COc4ccc(NC(=O)C5CCC5)cc4C(=O)N3C)O2)CC1 -19.8%
C[C@H](CO)N1C[C@H](C)[C@@H](CN(C)CC2CC2)OCCCC[C@H](C)Oc2ccc(NC(=O)Nc3ccccc3)cc2C1=O 3.68%
COc1ccc(NC(=O)N(C)C[C@H]2OCCCC[C@H](C)Oc3ccc(NS(=O)(=O)c4ccc(Cl)cc4)cc3C(=O)N([C@@H](C)CO)C[C@H]2C)cc1 -68.7%
CCCNC(=O)N1CC2(CN(C(=O)C3CCCCC3)C2)c2c([nH]c3cc(OC)ccc23)[C@@H]1CO -5.82%
C[C@@H]1CCCCO[C@@H](CN(C)C(=O)Nc2ccccc2)[C@@H](C)CN([C@H](C)CO)C(=O)c2cc(NC(=O)Nc3ccc(F)cc3)ccc2O1 24.9%
COc1ccccc1S(=O)(=O)N1C[C@@H](O)COC[C@H]2O[C@H](CC(=O)O)CC[C@@H]21 -3.23%
CC(C)(C)[S@@](=O)N1Cc2cc(C(=O)NCc3ccc4c(c3)OCO4)nc(-c3cccc(-c4ccccc4)c3)c2[C@H]1CCO -48.4%

Activity change, active:
C[C@@H]1CN([C@H](C)CO)C(=O)c2cc(NC(=O)Nc3ccc(F)cc3)ccc2O[C@@H](C)CCCCO[C@@H]1CN(C)CC1CCCCC1 -82.5%
COc1ccc(-c2cnc3c(c2)C(=O)N([C@H](C)CO)C[C@@H](C)[C@H](CN(C)C(=O)Cc2ccncc2)O3)cc1 -84.6%
COc1ccc2c3c([nH]c2c1)[C@@H](CO)N(Cc1cc(F)ccc1F)CC31CN(C(=O)C2CCC2)C1 -89.2%
C[C@@H]1CN([C@@H](C)CO)C(=O)c2cc(NS(=O)(=O)c3ccccc3)ccc2O[C@@H]1CN(C)Cc1ccc(C(=O)Nc2ccccc2N)cc1 -83.2%
C[C@@H]1CN([C@H](C)CO)C(=O)c2cccc(NC(=O)Nc3cccc4ccccc34)c2O[C@@H]1CN(C)C(=O)Nc1ccc(F)cc1 -95.3%
COc1ccc(S(=O)(=O)N(C)C[C@H]2Oc3c(NC(=O)CCCCCC(=O)Nc4ccccc4N)cccc3C(=O)N([C@H](C)CO)C[C@H]2C)cc1 -89.5%
C[C@H](CO)N1C[C@H](C)[C@H](CN(C)Cc2ccc(Oc3ccccc3)cc2)Oc2c(NC(=O)CCCCCC(=O)Nc3ccccc3N)cccc2C1=O -92.5%
COCC(=O)N1[C@H](CO)[C@@H](c2ccccc2)C12CN(Cc1cc(F)ccc1F)C2 -89%
C[C@@H]1CN([C@@H](C)CO)C(=O)c2cccc(NC(=O)c3ccc(-c4nccs4)cc3)c2O[C@H]1CN(C)Cc1ccc(Cl)c(Cl)c1 -90.3%
CCCN(C)C[C@H]1OCCCC[C@@H](C)Oc2ccc(NC(=O)Nc3ccc(F)cc3)cc2C(=O)N([C@@H](C)CO)C[C@H]1C -91.5%
C[C@H]1CN([C@@H](C)CO)C(=O)c2cc(/C=C/c3ccccc3)cnc2O[C@@H]1CN(C)C(=O)NC1CCCCC1 -82.8%
O=C1CN(S(=O)(=O)c2ccccc2)C[C@H]2[C@H](c3ccc(C#CCc4ccccc4)cc3)[C@@H](CO)N12 -82.9%
CCCN(C)C[C@@H]1OCCCC[C@H](C)Oc2ccc(NS(=O)(=O)c3ccc(C)cc3)cc2C(=O)N([C@H](C)CO)C[C@@H]1C -87.8%

From PubChem BioAssay AID1159554 (Broad Institute, 2015)
